Most compounds without a hit are left out; they make up all but 3.6% or so of the library.
mHTT CaM bind – mHTT-calmodulin interaction abrogation. inhibition, % at 15 µM. AlphaScreen His-mHTT/GST-CaM binding, luminescence. P42858. 3.6% of 190,000 active
Pf apPOL inh – Pf-apPOL DNA polymerase inhibition | Recombinant Pf-apPOL, molecular beacon fluorescence, 1.5 h | inhibition, % at 10 µM | 0.25% of 210,000 active
A number is an active result; - = inactive; . = no result given; ! = not active in a repeat. No stated cut-off is given here; in the data, active means inhibition above about 50%; inactive means the rest.

SMILES	mHTT CaM bind	Pf apPOL inh
O=C(O)c1ccc(O)c(O)c1O	-	-
Cc1ccc(C(=O)N2CCc3nc(-c4ccc(F)cc4)ncc3C2)cc1	-	-
CN(C)C=C1Cc2ccccc2C1=O	.	-
CC(C)S(=O)(=O)Nc1ccc2c(c1)CN(C(=O)c1ccco1)CC2	-	-
CC1(C(=O)NCc2ccc(F)cc2)CCCN(S(=O)(=O)c2ccc(F)c(Cl)c2)C1 (stereo not drawn)	94.7	-
NNC(=O)c1c(NC(=O)c2ccccc2)sc2c1CCC2	64.3	-
Cc1ccc(C(=O)Nc2ccc3c(c2)Sc2ncccc2C(=O)N3C)cc1	-	-
CC1CCCC(NC(=O)C(Cc2ccccc2)NS(=O)(=O)c2ccc(Cl)cc2)C1C (stereo not drawn)	-	-
Cc1cccc(-n2nc3c(c2NC(=O)/C=C/c2ccco2)CSC3)c1C	95	-
O=C(O)CN1C(=O)C(=O)c2ccccc21	-	-
CN1CCN(C(=O)c2ccc3ncnc(N4CCCC4)c3c2)CC1	-	-
CCOc1ccc(NC(=O)C2CCCN(C(=O)c3cccc(Cl)c3)C2)cc1 (stereo not drawn)	-	-
O=C(NC1CCCC(O)C1)c1cccc(Br)c1 (stereo not drawn)	-	-
CCn1c(=O)n(CC(=O)N2CCC(C(N)=O)(N3CCCCC3)CC2)c(=O)c2ccccc21	-	-
Cc1ccc(-c2ncc(C(=O)N3CCCCCC3)c(-c3ccncc3)n2)cc1	56	-
Cc1ccc(C(=O)N2CCC(COc3ccc(C(=O)N4CCOCC4)cc3)CC2)s1	-	-
COc1cc(C(Nc2cc(C)ccn2)c2ccc3cccnc3c2O)ccc1O (stereo not drawn)	100	-
COc1ccc(C(=O)CSc2nnc(-c3ccco3)n2-c2ccccc2)cc1	-	-
NS(=O)(=O)c1ccc(-c2ccc(C=O)o2)cc1	-	-
C=CCOc1ccc(/C=C2/C(=O)N(c3ccc(Cl)c(Cl)c3)N=C2C)cc1OC	-	-
COc1ccc(S(=O)(=O)Nc2ccc(Nc3ccccc3)cc2)cc1	89	-
Oc1ccccc1-c1cc(-c2ccccc2F)[nH]n1	.	-
Cc1cc(-c2ccccc2)n[nH]1	-	83
COc1cc(OC)c(NC(=O)C2CCCN(c3nccc4sccc34)C2)cc1Cl (stereo not drawn)	-	-
CCn1cc2c3c(cccc31)CN(C(=O)Nc1ccc(OC)cc1OC)CC2	-	-
SMILES	mHTT CaM bind	Pf apPOL inh
Cc1ccc(-c2nc(C(=O)Nc3ccc(Cl)cc3)cs2)n1C	-	-
CN(C)c1ccc(/C=C2\C(=O)N(c3ccccc3)N=C2c2ccccc2)cc1	56	-
CCCOc1ccc(C(=O)Nc2nnc(C3CC(=O)N(c4ccc(OCC)cc4)C3)o2)cc1 (stereo not drawn)	-	-
CSc1ccccc1-c1nnc(NC(=O)CCOc2ccccc2)o1	-	-
CCC(Sc1nnc2c(n1)[nH]c1ccccc12)C(=O)Nc1cccc(C(C)=O)c1 (stereo not drawn)	65!	-
O=C(Nc1ccccn1)c1c(O)c2cccc3c2n(c1=O)CCC3	-	-
CCCn1c(C(=O)N2CCN(C(C)=O)CC2)cc2sc(C)cc21	-	-
COc1ccccc1C1Oc2ccccc2C2=C1C(c1ccc(C)cc1)n1ncnc1N2 (stereo not drawn)	-	-
Cc1ccc(N2CCN(C(=O)Nc3ccc(Cl)cc3Cl)CC2)cc1	-	-
COc1ccc(-c2nc(C(=O)NC3CC3)cs2)c(Cl)c1	-	94
O=C1N=C(N2CCCCC2)S/C1=C/C1=Cc2ccccc2OC1	66.0	-
COc1ccccc1C(NC(=O)C(C)C)c1cc(Cl)c2cccnc2c1O (stereo not drawn)	-	-
O=C1C2C3c4ccccc4C(c4ccccc43)C2C(=O)N1CCc1c[nH]c2ccccc12 (stereo not drawn)	100	-
CCN(CC)C(=O)CSc1nc2n[nH]c(C)c2c(=N)n1-c1ccc(C)c(Cl)c1	-	-
Cc1ccc(C(=O)Nc2ccc(F)cc2F)cc1	-	-
O=C1NC(=O)C2C1C1C=Cc3ccccc3N1C2C(=O)c1ccc(F)cc1 (stereo not drawn)	52	.
O=C(Nc1nnc(SCc2cn3ccccc3n2)s1)c1cc(-c2ccco2)on1	-	-
COc1cccc(C(=O)Nc2ccc(S(=O)(=O)Nc3cc(OC)nc(OC)n3)cc2)c1	-	-
Cc1c(-c2nc(-c3cc(C(F)(F)F)cc(C(F)(F)F)c3)no2)sc2cc(C(C)(C)C)sc12	.	-
COc1ccc(C(NC(C)=O)c2cc([N+](=O)[O-])c3cccnc3c2O)cc1 (stereo not drawn)	100.0	-
CCOc1ccc(NC(=O)CCN2CCN(C3c4ccccc4-c4ccccc43)CC2)cc1	-	-
CCOC(=O)CNC(=O)N1CCc2nc(-c3ccccc3)ncc2C1	-	-
O=C(c1ccc(Cl)c(Cl)c1)N1CCC(=O)N([C@H](COCc2ccc(Cl)cc2)Cc2ccccc2)CC1	100.0	-

Screens deposited in PubChem BioAssay by University of Kansas High Throughput Screening Laboratory.
